Measured values as given in PubChem BioAssay (NCI).
This is part of a sample that, as a whole, favours compounds with a hit. Of some 83,000 tested, about 20% had one in any assay.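 Results are percent growth after 48 hours of single-concentration exposure. 100 means growth as in untreated cells, lower positive values show inhibition; negative values down to -100 show cell death.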 Unmarked numbers belong to inactive results. Active and inactive are the calls of the source. How the source made its calls: active means growth percent below 10; inactive means the rest.

Columns and labels:
Assay in all cases: NCI-60 one-dose screen, 48 h (100 = growth as untreated, 0 = no growth, -100 = all killed)
Settings in all cases: 10 µM
[1] = tested on: DU-145 prostate
[2] = tested on: K-562 leukemia
[3] = tested on: MALME-3M melanoma
[4] = tested on: MDA-MB-231 breast
[5] = tested on: RXF 393 renal
[6] = tested on: SF-268 CNS
[7] = tested on: SF-295 CNS
[8] = tested on: SF-539 CNS
[9] = tested on: UACC-257 melanoma
[10] = tested on: M14 melanoma
[11] = tested on: HCT-15 colon
[12] = tested on: HT29 colon
[13] = tested on: SNB-75 CNS
[14] = tested on: SNB-19 CNS
[15] = tested on: U251 CNS
[16] = tested on: PC-3 prostate
[17] = tested on: SK-MEL-5 melanoma
[18] = tested on: UACC-62 melanoma
[19] = tested on: LOX IMVI melanoma
[20] = tested on: SK-MEL-28 melanoma

S=c1cnc2ccccc2[nH]1
growth [1]: 103% | growth [2]: 99.8% | growth [3]: 84.6% | growth [4]: 111% | growth [5]: 114% | growth [6]: 95.7% | growth [7]: 103% | growth [8]: -10.4% (active) | growth [9]: 99.1% | growth [10]: 89% | growth [11]: 102% | growth [12]: 93.7% | growth [13]: 86.5% | growth [14]: 109% | growth [15]: 95.5% | growth [16]: 86.1% | growth [17]: 97.6% | growth [18]: 98.8% | growth [19]: 94.3% | growth [20]: 108%

COc1ccc(C2=Cn3c(CCC(=O)c4nc5ccccc5[nH]4)nnc3SC2)cc1
growth [1]: 97.7% | growth [2]: 3.14% (active) | growth [3]: 102% | growth [4]: 92.2% | growth [5]: 112% | growth [6]: 107% | growth [7]: 83.7% | growth [8]: 92% | growth [9]: 107% | growth [10]: 111% | growth [11]: 104% | growth [12]: 58.2% | growth [13]: 110% | growth [14]: 113% | growth [15]: 94.1% | growth [16]: 84.2% | growth [17]: 87.7% | growth [18]: 106% | growth [19]: 83.7% | growth [20]: 111%

COc1cc(-c2nn(-c3cccc(NC(=O)CCN4CCN(c5ccccc5)CC4)c3)cc2-c2ccncc2)ccc1Cl
growth [1]: 30.8% | growth [2]: 11.3% | growth [3]: 38% | growth [4]: 7.1% (active) | growth [5]: -0.267% (active) | growth [6]: 30% | growth [7]: 13.4% | growth [8]: 30.2% | growth [9]: 29.1% | growth [10]: 10.8% | growth [11]: 20.8% | growth [12]: 4.96% (active) | growth [13]: 36.8% | growth [14]: 35.9% | growth [15]: 17.2% | growth [16]: 22% | growth [17]: 22% | growth [18]: 26.6% | growth [19]: 6.98% (active) | growth [20]: 28.9%

Cn1cnc([N+](=O)[O-])c1/C=C1\Oc2ccc(Br)cc2C1=O
growth [1]: 91.9% | growth [2]: 67.1% | growth [3]: 96.2% | growth [4]: 91.8% | growth [5]: 102% | growth [6]: 90% | growth [7]: 87.6% | growth [8]: 104% | growth [9]: 84.8% | growth [10]: 95.4% | growth [11]: 70.4% | growth [12]: 83.8% | growth [13]: 88.1% | growth [14]: 90.1% | growth [15]: 101% | growth [16]: 81.5% | growth [17]: 91.2% | growth [18]: 96.6% | growth [19]: 72.8% | growth [20]: 97.4%

Nc1nc(-c2ccc(Cl)cc2)cc(-c2cc3ccccc3oc2=O)n1
growth [1]: 106% | growth [2]: 114% | growth [3]: 80% | growth [4]: 93.9% | growth [5]: 112% | growth [6]: 104% | growth [7]: 89.1% | growth [8]: 117% | growth [9]: 132% | growth [10]: 95.3% | growth [11]: 102% | growth [12]: 93.5% | growth [13]: 68.4% | growth [14]: 94% | growth [15]: 99.4% | growth [16]: 97.8% | growth [17]: 91.2% | growth [18]: 92.5% | growth [19]: 92.8% | growth [20]: 110%

CCN(CC)CC(=O)N(CC)c1ccc(C)c(Cl)c1
growth [1]: 103% | growth [2]: 108% | growth [3]: 96.2% | growth [4]: 113% | growth [5]: 105% | growth [6]: 92.9% | growth [7]: 101% | growth [8]: 108% | growth [9]: 88.7% | growth [10]: 100% | growth [11]: 101% | growth [12]: 90.1% | growth [13]: 96.9% | growth [14]: 104% | growth [15]: 87% | growth [16]: 88.2% | growth [17]: 98.4% | growth [18]: 97.7% | growth [19]: 93.2% | growth [20]: 108%

CC(C)(C)OC(=O)N1CCc2c(sc3ncnc(N/N=C/c4cccc5ccccc45)c23)C1
growth [1]: 49.7% | growth [2]: 7.07% (active) | growth [3]: 49.9% | growth [4]: 45.6% | growth [5]: 2.63% (active) | growth [6]: 46.7% | growth [7]: 1.31% (active) | growth [8]: -11.3% (active) | growth [9]: 40.6% | growth [10]: 20.3% | growth [11]: 6.88% (active) | growth [12]: 26.2% | growth [13]: -3.28% (active) | growth [14]: 26.3% | growth [15]: 33.7% | growth [16]: 25.9% | growth [17]: -57.2% (active) | growth [18]: 0.0448% (active) | growth [19]: 13.1% | growth [20]: 32.9%

COc1cc2c(Nc3ccc(-c4ccc(N)cc4)cc3)ncnc2c(OC)c1OC
growth [1]: 34.9% | growth [2]: 11% | growth [3]: 36.5% | growth [4]: 56.9% | growth [5]: 103% | growth [6]: 52.6% | growth [7]: -33.2% (active) | growth [8]: 17.5% | growth [9]: 43.8% | growth [10]: 13.8% | growth [11]: 28.8% | growth [12]: 46.2% | growth [13]: 82.8% | growth [14]: 51.1% | growth [15]: 42.6% | growth [16]: 47.3% | growth [17]: -25.1% (active) | growth [18]: 7.02% (active) | growth [19]: 31.1% | growth [20]: 75.6%
